# Inconclusive results are not listed. Active and inactive are the calls of the source. Rule for the calls: active = hit-call score of the fitted dose curve at least 0.9, where 1 is the maximum; inconclusive = response in the unintended direction; inactive = score below 0.9.
# Assay: CCTE_Shafer_MEA_dev_AB: CCTE's Alamar Blue Assay for Cytotoxicity in the Neural Network Formation Assay, Shafer Lab (AID 2284083);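 note: twelve days of exposure from plating with re-dosing on DIV 5 and 9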
# Protocol: CCTE_Shafer_MEA_dev assay is conducted using Axion Biosystems 48 well microelectrode array (MEA) plates and Maestro recording system. Each well of the MEA plate contains a grid of 16 microelectrodes embedded in the culture surface. Electrically active cells, such as neurons, can be cultured over the electrodes, and electrical activity in these cells can be recorded extracellularly. The spontaneous firing of neurons is captured from each electrode on a microsecond timescale providing both temporally and spatially precise data. […] The CCTE_Shafer_MEA_dev assay uses primary cultures of rat cortical neurons. Recordings are made on days post-plating 5, 7, 9 and 12. As these cultures mature over time, neural networks develop functional activity and form cohesive networks in which electrical activity can be highly coordinated. CCTE_Shafer_MEA_dev_AB is 1 of 19 assay components of the CCTE_Shafer_MEA_dev assay. It measures the resazurin reduction using fluorescence.Data from the assay component CCTE_Shafer_MEA_dev_AB was analyzed into 1 assay endpoint. This assay endpoint, CCTE_Shafer_MEA_dev_AB, was analyzed in the positive analysis fitting direction relative to DMSO as the negative control and baseline of activity. Using a type of viability reporter, loss-of-signal activity can be used to understand cell viability.
# On the day prior to culture, each well was coated thoroughly with 150 uL of 0.05% polyethyleneimine (PEI, Sigma Cat P3143) in 50 mM HEPES (Sigma Cat H7523) at a pH of 8. The plate was incubated at 37C for one hour. PEI was rinsed out with 500 uL of sterile water three times. Plates were stored at 4C until the day of culture. This culture was plated at a seeding density of 1.5 x 10^5 cells/well on a 48-well MEA plate, prepared as described above. Cells were administered via a 25 uL media/laminin ([…]; Sigma Cat L2020-1MG) drop directly onto the microelectrode array, as adding the cells with the laminin results in better attachment than pre-coating with laminin. After 2 hours, an additional 475 uL of cortical media was added and the cells returned to the incubator. Exposure starts at day 0 of plating and is continued over twelve days of network development until the experiment is terminated. Cells are fed with fresh medium on DIV 5 and 9, following the recordings on those days. The entire volume of media in the well is exchanged and any vehicle or compound treatment is renewed. Complete details are found in OP-NHEERL/ISTD/SBB/TJS/2015-03-r0 (available on request, email shafer.tim@epa.gov). Measurement of the electrical activity is non-invasive, and recordings can be made from the same plate over multiple different days of the culture. In cortical neurons, this allows for the measurement of extracellular action potentials over the period during which networks form in the MEA plate.
SMILES,outcome,AC50
c1ccc2c(c1)ccc1c3ccccc3ccc21,inactive,–
CC(=O)N[C@@H](CC(=O)O)C(=O)O,inactive,–
C[C@@H]1CCO[C@H]2Cn3cc(C(=O)NCc4ccc(F)cc4F)c(=O)c(O)c3C(=O)N12,–,1.8 µM (active)
Brc1cc(Br)c(Oc2cc(Br)c(Br)cc2Br)cc1Br,inactive,–
CCCCCC=C(C)C(CC)CCO (stereo not drawn),inactive,–
F,inactive,–
[O]=[V]([OH])([OH])[OH],–,28 µM (active)
CN(C)CCCn1cc(C2=C(c3c[nH]c4ccccc34)C(=O)NC2=O)c2ccccc21,–,7.86 µM (active) [middle of 4 runs]
CCc1ccccc1,–,0.476 µM (active)
BrC1CC(Br)CC(Br)CC(Br)CC(Br)CC(Br)C1 (stereo not drawn),–,12.6 µM (active)
CC(CNC(=S)[S-])NC(=S)[S-].[Zn+2] (stereo not drawn),–,32.2 µM (active)
CC(C)O,inactive,–
O=C1CC2(CCCC2)CC(=O)N1CCCCN1CCN(c2ncccn2)CC1,–,15 µM (active)

# Reference: PubChem BioAssay (EPA / NIEHS)
